Activity calls are given as the source filed them. The calls were made as follows: active = hit-call score of the fitted dose curve at least 0.9, where 1 is the maximum; inactive = score below 0.9.
Legend:
[1] = APR_HepG2_CellLoss_72hr: Apredica 72-hour HepG2 Assay for Cell Loss (AID 2282915); conditions: high-content imaging
Outline: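 HepG2 cells were exposed for 72 hr to compounds at 0.39–200 uM (ten concentrations, duplicate) in 0.5% v/v final DMSO. Nuclei were stained with Hoechst 33342 after 3.7% formaldehyde fixation, imaged at 20x, and counted; fits bidirectional versus DMSO.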

[2] = APR_HepG2_P-H2AX_72hr: Apredica 72-hour HepG2 Assay for H2AX Phosphorylation (AID 2282916); conditions: imaging, actives raise or lower the signal;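 also: phospho-histone H2A.x immunostain intensity per cell marking DNA damage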
Outline: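 HepG2 human liver cells were exposed for 72 hr to compounds at 0.39–200 uM (10 concentrations, duplicate per plate) in 0.5% v/v DMSO. Fixed, permeabilized cells were immunolabeled for phospho-histone H2A.x with Hoechst 33342 and imaged by HCS fluorescence; bidirectional fit versus DMSO.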

[3] = APR_HepG2_MitoMembPot_72hr: Apredica 72-hour HepG2 Assay for Mitochondrial Membrane Potential (AID 2282917); conditions: imaging, actives raise or lower the signal
Outline: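 HepG2 cells exposed 72 h to compounds at 0.39–200 uM (0.5% v/v DMSO, duplicates); MitoTracker Red CMXRos 250 nM loaded 30 min before 3.7% formaldehyde fixation, imaged by HCS fluorescence. Bidirectional fit versus DMSO.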

[4] = APR_HepG2_MitoticArrest_72hr: Apredica 72-hour HepG2 Assay for Mitotic Arrest (AID 2282918); conditions: high-content imaging, actives raise or lower the signal
Outline: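 Mitotic arrest in HepG2 is scored from phospho-histone H3 staining after 72 hr dosing across 0.39–200 uM, with DMSO at 0.5% v/v. Nuclei are identified by Hoechst 33342 and fluorescence intensity is quantified per cell.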

[5] = APR_HepG2_MicrotubuleCSK_72hr: Apredica 72-hour HepG2 Assay for Microtubule CSK Stabilty (AID 2282919); conditions: HepG2 microtubule cytoskeleton, high-content imaging, actives raise or lower the signal
Outline: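 HepG2 human liver cells were dosed for 72 h at ten concentrations from 0.39 to 200 uM in duplicate (0.5% v/v DMSO final). Fixed, permeabilized cells were immunostained for alpha-tubulin (Cy5) with a Hoechst counterstain and imaged at 20x.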

[6] = APR_HepG2_StressKinase_72hr: Apredica 72-hour HepG2 Assay for Stress Kinase (AID 2282921); conditions: HepG2 stress kinase (phospho-c-Jun) imaging, actives raise or lower the signal
Outline: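 Cells were exposed for 72 h to ten concentrations (0.39–200 uM, duplicate) at 0.5% v/v DMSO final, then fixed with 3.7% formaldehyde, permeabilized and immunostained for phospho-c-Jun (Cy3 secondary) with Hoechst nuclear counterstain.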

[7] = APR_HepG2_p53Act_72hr: Apredica 72-hour HepG2 Assay for p53 Activation (AID 2282923); conditions: high-content imaging, actives raise or lower the signal;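 also: average cellular p53 protein immunofluorescence intensity in HepG2 cells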
Outline: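 Cells were dosed for 72 hr with compounds at 0.39–200 uM in duplicate (final DMSO 0.5% v/v), then fixed in 3.7% formaldehyde, permeabilized with Triton X-100 and immunostained for p53 (Cy5) with Hoechst 33342 nuclear counterstain.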

[8] = APR_HepG2_MitoMass_72hr: Apredica 72-hour HepG2 Assay for Mitochondrial Mass (AID 2282924); conditions: high-content imaging, actives raise or lower the signal;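 also: MitoTracker Red CMXRos stain intensity per cell imaged as mitochondrial mass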
Outline: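 HepG2 cells were exposed for 72 hr to compounds at 0.39–200 uM (ten concentrations, duplicate, 0.5% v/v DMSO final). Live cells were stained with 250 nM MitoTracker Red CMXRos for 30 min, then fixed in 3.7% formaldehyde and imaged by HCS fluorescence.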

[9] = APR_HepG2_NuclearSize_72hr: Apredica 72-hour HepG2 Assay for Nuclear Size (AID 2282925); conditions: high-content imaging, actives raise or lower the signal
Outline: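 HepG2 cells were exposed to compounds at ten concentrations from 0.39 to 200 uM (duplicate, 0.5% DMSO final) for 72 hr. After fixation in 3.7% formaldehyde, nuclei were stained with Hoechst 33342 (2 ug/mL) and imaged at 20x.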

[10] = molecular target: CCAAT/enhancer-binding protein beta (Homo sapiens) (UniProt P17676); assay: ATG_C_EBP_CIS: Attagene CIS-FACTORIAL HepG2 Assay for human CCAAT/Enhancer Binding Protein (C/EBP) beta (AID 2282927); conditions: HepG2 Attagene cis-factorial transcription factor reporter; actives raise or lower the signal
Chain of CCAAT/enhancer-binding protein beta (Homo sapiens) (P17676 whole entry, looked up): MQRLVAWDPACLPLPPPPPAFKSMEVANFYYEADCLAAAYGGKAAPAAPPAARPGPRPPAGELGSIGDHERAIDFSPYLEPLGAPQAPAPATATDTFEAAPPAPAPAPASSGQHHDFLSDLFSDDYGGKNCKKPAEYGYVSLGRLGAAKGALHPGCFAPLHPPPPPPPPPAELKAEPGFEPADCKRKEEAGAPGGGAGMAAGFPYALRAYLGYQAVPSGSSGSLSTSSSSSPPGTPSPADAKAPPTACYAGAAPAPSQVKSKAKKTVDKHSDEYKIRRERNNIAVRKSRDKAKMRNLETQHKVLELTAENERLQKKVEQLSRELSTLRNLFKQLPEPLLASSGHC
Outline: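 RT-PCR/capillary electrophoresis fluorescence of reporter mRNA, 24 h post-dose, in HepG2 cells carrying transfected cis-promoter reporter units. Bidirectional curve fitting against DMSO baseline captures gain or loss of signal.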

[11] = ATG_CMV_CIS: Attagene CIS-FACTORIAL HepG2 Assay for human CMV (Internal Marker) (AID 2282928); conditions: HepG2 CMV promoter reporter, transcription factor profiling; actives raise or lower the signal;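 also: endpoint acts as a background internal control marker rather than a target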
Outline: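 After transient transfection of HepG2 with reporter transcription units driven by cis-regulatory promoters, cells receive test chemical for 24 h. Labeled reporter amplicons, digested with HpaI, are sized and quantified by capillary electrophoresis against DMSO.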

[12] = ATG_DR4_LXR_CIS: Attagene CIS-FACTORIAL HepG2 Assay for human Liver X Receptor (LXR), DR4 submotif (AID 2282929); conditions: HepG2 Attagene DR4 cis-reporter, mRNA transcription; actives raise or lower the signal
Outline: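 Total RNA from 24 h-treated, MRTU-transfected HepG2 cells underwent reverse transcription, PCR, fluorescent primer extension and restriction digestion before capillary electrophoresis. Both increases and decreases in reporter signal were fitted against DMSO.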

[13] = molecular target: Aryl hydrocarbon receptor (Homo sapiens) (UniProt P35869); assay: ATG_Ahr_CIS: Attagene CIS-FACTORIAL HepG2 Assay for human Aryl Hydrocarbon Receptor (Ahr) (AID 2282930); conditions: HepG2 AhR cis-factorial reporter transcription; actives raise or lower the signal
Chain of Aryl hydrocarbon receptor (Homo sapiens) (P35869 whole entry, looked up): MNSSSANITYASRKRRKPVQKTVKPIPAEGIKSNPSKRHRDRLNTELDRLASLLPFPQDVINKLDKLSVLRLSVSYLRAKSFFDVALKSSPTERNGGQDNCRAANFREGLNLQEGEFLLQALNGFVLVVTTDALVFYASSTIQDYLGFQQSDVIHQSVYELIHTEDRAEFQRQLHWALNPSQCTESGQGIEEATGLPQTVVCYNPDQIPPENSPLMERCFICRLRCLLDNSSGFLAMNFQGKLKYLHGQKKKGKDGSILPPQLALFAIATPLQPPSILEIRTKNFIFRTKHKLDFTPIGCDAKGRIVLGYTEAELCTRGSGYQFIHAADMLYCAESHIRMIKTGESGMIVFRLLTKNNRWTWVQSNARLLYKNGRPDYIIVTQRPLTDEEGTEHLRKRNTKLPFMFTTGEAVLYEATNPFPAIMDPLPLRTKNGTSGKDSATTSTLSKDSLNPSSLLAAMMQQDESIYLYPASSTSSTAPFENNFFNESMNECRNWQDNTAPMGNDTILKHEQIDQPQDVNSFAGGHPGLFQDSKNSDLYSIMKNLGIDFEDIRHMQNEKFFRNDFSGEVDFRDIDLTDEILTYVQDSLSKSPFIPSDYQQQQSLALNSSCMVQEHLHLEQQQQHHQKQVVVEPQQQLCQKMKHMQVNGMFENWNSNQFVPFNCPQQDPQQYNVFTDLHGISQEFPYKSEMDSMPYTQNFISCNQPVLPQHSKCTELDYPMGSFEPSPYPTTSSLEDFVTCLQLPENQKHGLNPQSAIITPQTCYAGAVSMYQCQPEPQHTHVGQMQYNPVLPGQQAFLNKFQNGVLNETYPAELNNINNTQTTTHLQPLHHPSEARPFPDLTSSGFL
Outline: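 HepG2 cells transiently transfected with cis-element-driven multiplexed reporter transcription units; endogenous transcription factor activity measured as reporter mRNA 24 h after dosing. RT-PCR, 6-FAM labelling, HpaI digestion, capillary electrophoresis; bidirectional fitting versus DMSO baseline.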

[14] = ATG_AP_1_CIS: Attagene CIS-FACTORIAL HepG2 Assay for human Activator Protein 1 (AP-1) (AID 2282931); conditions: HepG2 Attagene cis-factorial AP-1 reporter mRNA; actives raise or lower the signal
Outline: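 HepG2, transient cis-reporter transfection; 24 h; readout RT-PCR/CE fluorescence; DMSO baseline, gain and loss fitted.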

[15] = ATG_AP_2_CIS: Attagene CIS-FACTORIAL HepG2 Assay for human Activator Protein 2 (AP-2) (AID 2282932); conditions: HepG2 AP-2 cis-reporter, Attagene transcription factor profiling; actives raise or lower the signal
Outline: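 HepG2 cells were transiently transfected with multiple cis-promoter reporter transcription units and dosed for 24 h. Reporter mRNA was measured by RT-PCR with capillary electrophoresis fluorescence; bidirectional fits relative to DMSO baseline.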

[16] = ATG_BRE_CIS: Attagene CIS-FACTORIAL HepG2 Assay for human Bone Morphogenetic Protein (BMP) Response Element (BRE) (AID 2282933); conditions: HepG2 BMP response element reporter, Attagene transcription factor profiling; actives raise or lower the signal
Outline: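 HepG2 cells transiently transfected with CIS reporter units (endogenous TF activity, BMP response element), dosed 24 h. Reporter mRNA quantified by RT-PCR, fluorescent labelling and capillary electrophoresis; bidirectional fit vs DMSO baseline.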

[17] = molecular target: Retinoic acid receptor alpha (Homo sapiens) (UniProt P10276); assay: ATG_DR5_RAR_CIS: Attagene CIS-FACTORIAL HepG2 Assay for human Retinoic Acid Receptor Alpha (RARE), DR5 submotif (AID 2282934); conditions: HepG2 Attagene cis-factorial RARE DR5 reporter, mRNA; actives raise or lower the signal;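 as to AC50: reporter responds to endogenous RAR alpha beta and gamma in HepG2 not RARA alone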
Chain of Retinoic acid receptor alpha (Homo sapiens) (P10276 whole entry, looked up): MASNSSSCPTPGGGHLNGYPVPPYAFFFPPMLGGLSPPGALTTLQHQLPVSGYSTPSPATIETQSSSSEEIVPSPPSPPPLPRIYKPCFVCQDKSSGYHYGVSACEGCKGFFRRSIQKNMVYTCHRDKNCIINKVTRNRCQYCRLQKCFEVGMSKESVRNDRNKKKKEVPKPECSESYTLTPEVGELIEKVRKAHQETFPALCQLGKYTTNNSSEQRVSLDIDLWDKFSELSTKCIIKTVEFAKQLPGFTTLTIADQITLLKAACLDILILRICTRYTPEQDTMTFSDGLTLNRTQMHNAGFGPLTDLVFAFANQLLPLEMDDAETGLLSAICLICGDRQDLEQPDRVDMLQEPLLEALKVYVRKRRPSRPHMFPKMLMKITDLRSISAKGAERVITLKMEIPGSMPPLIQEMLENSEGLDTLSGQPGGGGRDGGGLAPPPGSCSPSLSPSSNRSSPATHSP
Outline: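 HepG2 cells transiently transfected with multiplexed reporter units under cis (DR5 RARE) promoters, so endogenous transcription factor activity is measured. After 24 h compound exposure, reporter mRNA is quantified by RT-PCR with fluorescent labelling and capillary electrophoresis; bidirectional fitting versus DMSO.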

[18] = ATG_CRE_CIS: Attagene CIS-FACTORIAL HepG2 Assay for human cAMP Responsive Element (CRE) binding protein 3 (AID 2282926); conditions: HepG2 CRE cis-reporter, Attagene multiplexed mRNA; actives raise or lower the signal
Outline: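 We dosed HepG2 cells bearing multiple cis-promoter reporter units for 24 h and measured reporter mRNA by RT-PCR with capillary electrophoresis detection. Bidirectional concentration-response fitting used DMSO as negative control.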

[19] = APR_HepG2_StressKinase_24hr: Apredica 24-hour HepG2 Assay for Stress Kinase (AID 2282922); conditions: HepG2 stress kinase (phospho-c-Jun) imaging, actives raise or lower the signal
Outline: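 HepG2 cells exposed 24 hr to compound at 0.39–200 uM (10 concentrations, duplicate), 0.5% v/v DMSO final. Fixed in 3.7% formaldehyde, permeabilized with Triton X-100, immunolabeled for phospho-c-Jun with Hoechst 33342; HCS fluorescence imaging, bidirectional fit versus DMSO.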

Measured: AC50

COc1ccc2c(c1)c(CC(=O)O)c(C)n2C(=O)c1ccc(Cl)cc1
not listed: [18] | [19]
inactive: all other assays above

CC=Cc1ccc(O)c(OC)c1
active: [13] 73.5 µM
not listed: [8] | [9] | [16] | [19]
inactive: all other assays above

NS(=O)(=O)c1cc2c(cc1Cl)NCNS2(=O)=O
not listed: [8] | [10] | [17] | [18] | [19]
inactive: all other assays above

CCCCN(CCCC)CCCC
not listed: [9] | [17] | [19]
inactive: all other assays above

CCCc1cc(=O)[nH]c(=S)[nH]1
active: [13] 63.9 µM
not listed: [8] | [10]
inactive: all other assays above

CNCc1cc(F)ccc1Oc1ccc(Cl)c(Cl)c1
active: [1] 56.9 µM | [2] 59.5 µM | [4] 32.6 µM | [7] 63 µM
not listed: [8] | [9] | [10] | [18] | [19]
inactive: all other assays above

NC(=O)Cn1c(=O)cc(CCN2CCN(c3nccc4sccc34)CC2)c2ccc(F)cc21
active: [1] 82 µM | [2] 101 µM | [4] 98.9 µM | [7] 101 µM | [11] 100 µM
not listed: [8] | [16] | [17]
inactive: all other assays above

CCc1c(C(=O)NN2CCCCC2)nn(-c2ccc(Cl)cc2Cl)c1-c1ccc(Br)cc1
active: [1] 27.2 µM | [3] 113 µM | [4] 27.7 µM | [5] 30 µM | [6] 32.8 µM | [8] 162 µM | [11] 6.36 µM | [12] 1.91 µM | [14] 3.93 µM | [17] 2.16 µM
inactive: [2] | [19] | [7] | [13] | [15] | [16]

O=C(OCCCCCOC(=O)c1ccccc1)c1ccccc1
active: [1] 100 µM
not listed: [8] | [9]
inactive: all other assays above

Cc1ccccc1Cl
not listed: [10] | [17] | [19]
inactive: all other assays above

COc1cc(/C=C/C(=O)CC(=O)/C=C/c2ccc(O)c(OC)c2)ccc1O
inactive: [3] | [9] | [16]
active: [1] 9.56 µM | [2] 15.1 µM | [4] 22 µM | [5] 15.9 µM | [6] 11.2 µM | [19] 47.9 µM | [7] 19.1 µM | [11] 54.2 µM | [12] 58.3 µM | [13] 55.2 µM | [14] 54.7 µM | [15] 55.5 µM | [17] 25.9 µM

CCCCCCC(=O)OCC
not listed: [8] | [9] | [18]
inactive: all other assays above

Cc1ccc(C)c(C)c1
not listed: [16] | [18] | [19]
inactive: all other assays above

CNC(=O)[C@H]1O[C@@H](n2cnc3c(NCc4cc(Cl)ccc4OCc4cc(C)no4)ncnc32)[C@H](O)[C@@H]1N
not listed: [8] | [16] | [17] | [18]
inactive: all other assays above
